From PubChem BioAssay
RXFP1 ag: qHTS Assay for Agonists of the Relaxin Receptor RXFP1; Relaxin receptor 1 (Homo sapiens), Q9HBX9; HEK293T-RXFP1 cAMP TR-FRET, 30 min; response scale: percent of porcine relaxin response, buffer zero; Potency, µM (highest dose often 57.5 µM), most hits filed as activators; 370,000 tested, 0.3% active; active means well fitted activation curve with a large enough effect; inconclusive means small, poorly fitted or top-dose-only effect; further: nearly all actives have a fitted effect of over 60% in size
Target sequence (Q9HBX9 whole entry, looked up): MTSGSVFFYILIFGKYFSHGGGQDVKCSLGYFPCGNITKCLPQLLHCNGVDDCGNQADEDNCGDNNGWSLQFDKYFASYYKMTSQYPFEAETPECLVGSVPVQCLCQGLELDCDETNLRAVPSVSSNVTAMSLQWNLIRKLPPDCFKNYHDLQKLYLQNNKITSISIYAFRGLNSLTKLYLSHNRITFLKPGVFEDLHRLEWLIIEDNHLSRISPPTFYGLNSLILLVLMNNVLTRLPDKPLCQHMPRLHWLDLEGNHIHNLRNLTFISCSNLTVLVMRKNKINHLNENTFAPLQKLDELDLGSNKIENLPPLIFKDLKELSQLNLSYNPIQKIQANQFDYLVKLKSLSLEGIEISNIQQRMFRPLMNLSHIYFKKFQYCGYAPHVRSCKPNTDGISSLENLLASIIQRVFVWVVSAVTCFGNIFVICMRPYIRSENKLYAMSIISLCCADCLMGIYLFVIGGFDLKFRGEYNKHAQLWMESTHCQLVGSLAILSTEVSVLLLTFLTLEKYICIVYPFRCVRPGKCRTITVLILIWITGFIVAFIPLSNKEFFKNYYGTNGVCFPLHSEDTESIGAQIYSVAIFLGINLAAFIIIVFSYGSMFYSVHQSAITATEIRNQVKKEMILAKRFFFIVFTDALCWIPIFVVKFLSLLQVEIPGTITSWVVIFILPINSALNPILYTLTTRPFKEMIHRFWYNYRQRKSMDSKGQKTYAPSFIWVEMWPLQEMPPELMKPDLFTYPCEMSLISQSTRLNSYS
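Agonist response is measured as cAMP accumulation in an RXFP1-transfected HEK293T line under PDE4 inhibition. Values are scaled between buffer-only and 29 nM porcine relaxin, and EC50s come from standard Hill equation fits.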
RXFP1 antagonist: qHTS Assay for Antagonists of the Relaxin Receptor RXFP1; activity change, negative = inhibition, % at 57.5 µM; Relaxin receptor 1 (Homo sapiens), Q9HBX9; 350,000 tested, 0.59% active; HEK293-RXFP1, relaxin-stimulated cAMP HTRF, 30 min; stronger effect = lower value; AID 1259400, 2018;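 active means activity change of -60% or lower, but not beyond a set lower limit; inconclusive means change between -60% and -40%, or beyond the set limit; inactive means change above -40%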
KCNH2 3.1 block: qHTS for Inhibitors of KCHN2 3.1: Mutant qHTS | Potassium voltage-gated channel subfamily H member 2, brain isoform KCNH2 3.1 (human) | 340,000 tested, 0.95% active | U2OS KCNH2 3.1, thallium flux FluxOr; stronger effect = lower value | activity change, % (tested at about 1.8 µM);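 active means maximum activity change below -70%; inconclusive means maximum activity change from -70% to -50%; inactive means maximum activity change above -50%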;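 further: thallium influx rate constant from kinetic fluorescence after stimulation buffer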
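Steps: virus added to U2OS suspension (4 h, RT, dark); medium with 10% FBS added, cells plated, 37 C overnight; FluxOr/Red40 loading buffer 45 min RT; stimulation buffer, 2 min kinetic read; rate constant normalized.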
pAkt inh: HTS Assay for Inhibitors of Akt Phophorylation: Primary Screen; Neuro2A IGF-stimulated pAkt S473 HTRF, 20 min; stronger effect = lower value; activity change, % for hits at 50 µM; 360,000 tested, 0.32% active; AID 651550, 2012; in the data active means activity change below about -80%; inconclusive means mostly about -51% to -80%
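Neuro2A cells (4,500/well, DMEM with 0.5% FBS) were treated with compound at a single 50 µM final concentration, stimulated with 6 nM IGF for 20 min at 37 °C, and lysed. Phospho-Akt Ser473 was read by HTRF as 665/615 ratio ×10^4.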
hERG WT inh: qHTS for Inhibitors of KCHN2 3.1: Wildtype qHTS | Voltage-gated inwardly rectifying potassium channel KCNH2 (Homo sapiens), Q12809 | U2OS, BacMam KCNH2, thallium flux FluxOr; stronger effect = lower value | activity change, % at 1.84 µM | 340,000 tested, 0.37% active | AID 720551, 2013;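 active means maximum activity change below -70%; inconclusive means maximum activity change between -70% and -50%; inactive means maximum activity change above -50%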
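U2OS cells were transduced with wild-type KCNH2 virus (2.03 x 10^8 / mL) for 4 h at room temperature, then cultured overnight at 37 C. Thallium flux was read with FluxOr dye. Rate constants were normalized to DMSO controls.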
Hits are given with their value; – = inactive; ? = inconclusive; · = no result shown; ! = not confirmed by another sample. Sampled rows, rich in hits. Any-hit rate of the full collection: about 1.7%.

SMILES	RXFP1 ag	RXFP1 antagonist	KCNH2 3.1 block	pAkt inh	hERG WT inh
Cn1c(CCN2CCOCC2)nc2cc(NS(=O)(=O)c3ccccc3)ccc21	–	–	–	–	–
Cc1cccn2c(CNC3CCCc4ccccc43)c(C(=O)N3CCCCC3)nc12 (stereo not drawn)	–	–	-182	–	–
Cc1ccc(N(Cc2cc(=O)[nH]c3ccccc23)C(=O)c2ccco2)cc1	–	–	–	-119%	–
Cc1cccc([C@@H]2[C@@H]3C(=O)N(Cc4ccccc4)C(=O)[C@@H]3[C@]3(C)C(=O)N(c4cccc(Cl)c4)C(=O)N23)c1	–	·	-74	–	–
O=C(NCCC(=O)N(CCc1ccccc1)Cc1ccccc1)c1ccccc1Cl	–	–	–	–	–
CCOC(=O)c1nn(-c2ccccc2)c2nnc(Cc3ccc(Cl)cc3)c(=O)n12	–	–	–	–	–
CC(C)(C)NC1=NCCNC(c2ccccc2)=C1	·	–	–	–	-88.1
CCc1ccc(/C=C/C(=O)c2ccc(N3CCOCC3)cc2)cc1	–	-92.1	–	–	–
COc1cccc(Nc2cc(C)nc3nc(C)nn23)c1	–	·	–	–	–
COc1ccc(CCNc2oc(COc3ccc(Cl)cc3)nc2C#N)cc1OC	–	-64	·	·	·
O=C(COC(=O)c1c[nH]c2ccccc12)Nc1cccc(F)c1	–	–	–	–	–
CCc1ccc(CN2CCC(n3nccc3NC(=O)c3ccccc3C)CC2)cc1	–	–	-101	–	–
COc1ccc(CNCC(O)(c2ccccc2)c2ccc(F)cc2)cc1 (stereo not drawn)	–	–	-75.2	–	–
CCOC(=O)C1(CCOc2ccccc2)CCN(Cc2ccc(O)c(OC)c2)CC1	–	–	-74.6	–	?
O=C(Nc1nc2nc(-c3ccccc3)cc(=O)n2[nH]1)c1ccc(Cl)cc1	–	–	·	·	·
O=[N+]([O-])c1ccc(-c2ccc(S(=O)(=O)NCCN3CCCC3)cc2)cc1	–	–	-90	–	–
O=C(NNS(=O)(=O)c1ccc([N+](=O)[O-])cc1)c1ccccc1	·	–	–	–	–
CCOC(=O)c1ccc(NC(=S)N(CCCN2CCCC(C)C2)Cc2cccs2)cc1 (stereo not drawn)	–	–	-80	–	-89
O=C(Nc1ccccc1N1CCN(C(=O)c2ccc(Cl)cc2)CC1)c1ccc(Br)cc1	–	–	-91	–	–
NC(=O)c1ccc(NC(=O)C2CCCO2)cc1 (stereo not drawn)	–	–	–	–	–
COc1cccc(-n2c(-c3ccccc3)c[nH]c2=S)c1	–	-79	–	–	–
O=C(Cc1ccccc1F)Nc1nc(-c2ccc(F)cc2)cs1	–	-93	–	–	–
Cc1nc2sc3c(c2c(=N)n1N)CC(C)(C)OC3	–	–	–	–	–
CCOc1ccc(CN2CCN(Cc3cnc(-c4ccccc4)s3)CC2CCO)cc1 (stereo not drawn)	–	–	-97	–	-96
CCOC(=O)C1=C(c2ccccc2)OC(N)=C(C#N)C1C1CCCCC1 (stereo not drawn)	–	–	–	–	–
SMILES	RXFP1 ag	RXFP1 antagonist	KCNH2 3.1 block	pAkt inh	hERG WT inh
O=C(CSc1nc2ccccc2c(=O)n1-c1ccccc1F)Nc1ccc2c(c1)CCC2	–	–	–	–	–
CCOc1ccccc1NC(=O)C1CCCC1	·	–	–	–	-83.7
COc1ccc(N2CCN(C(=O)c3cc4c(C)nc5ccccc5c4o3)CC2)cc1	–	-76	–	–	–
NC(=S)N/N=C1\CC(c2ccc3c(c2)OCCCO3)Oc2ccc(F)cc21 (stereo not drawn)	–	-61	–	–	–
CCCCNc1c(-c2ccc(SC(C)CC)c(OC)c2)nc2ccc(Cl)cn12 (stereo not drawn)	·	·	–	–	-238
CC(=O)c1ccc(OCCCC(=O)n2nnc3ccccc32)cc1	–	–	–	–	–
N=c1c(C(=O)NCc2ccco2)cc2c(=O)n3ccccc3nc2n1Cc1ccc(Cl)cc1	–	–	-80	–	–
C/C(=N/OC(=O)c1ccc(C)cc1)C(=O)c1ccc(Br)cc1	–	–	–	–	–
COC(=O)c1nn(-c2ccccc2)c(Sc2ccc(C)cc2)c1/C=N/O	–	–	–	–	–
c1ccc(Cc2c(-c3ccccc3)nc3c4ccccc4ccn23)cc1	·	–	–	–	–
COc1cc(OC)c(C(=O)OCC(=O)Nc2ccc(N3CCOCC3)cc2)cc1OC	·	–	·	–	–
COc1ccc(NC(=O)CCCCn2c(=O)[nH]c3ccccc3c2=O)cc1	–	–	–	–	–
COc1cc2c(C(=O)N3CCN(C)CC3)c(C)n(-c3ccccc3)c2cc1Br	–	–	·	·	–
NC(=O)CCCCC1CCSS1 (stereo not drawn)	·	-100.8	·	·	·
CCN(CC)CCN1C(=O)/C(=C\c2ccc(Cl)c([N+](=O)[O-])c2)SC1=Nc1ccc(OC)cc1	–	–	-99.1	–	–
COc1ccc(-c2cc3c(=O)n(CC(=O)NCCCN4CCN(Cc5ccccc5)CC4)ncn3n2)cc1	–	–	–	·	–
O=C(NNS(=O)(=O)c1ccc([N+](=O)[O-])cc1)C(=O)Nc1cccc(C(=O)O)c1	–	–	–	–	-111.9
O=P(CCCCCCCCCP(=O)(c1ccccc1)c1ccccc1)(c1ccccc1)c1ccccc1	–	-72	–	–	–
Cc1oc(-c2ccc(Cl)cc2)nc1CN1CCC(C(=O)NCc2ccco2)CC1	–	–	-71	–	–
Cc1cccc2sc(N(CCCN(C)C)C(=O)c3ccc(Cl)s3)nc12	–	?	–	–	–
Cc1ccc(CN2CCN(Cc3cccc(-n4cccn4)c3)CC2CCO)cc1 (stereo not drawn)	–	–	-86.6	–	–
Cc1ccc(-n2c(Cc3cccs3)nnc2SCC(=O)Nc2ccc(F)c(F)c2)cc1	–	–	–	–	-77
CC(Oc1cccc(Br)c1)C(=O)NNC(=O)CCS(=O)(=O)c1ccccc1 (stereo not drawn)	·	–	-102	–	–
O=C(COc1ncnc2ccc(Br)cc12)NC1CCCC1	–	–	–	–	–
O=C(O)c1ccc(-n2[nH]c3c(c2=O)CCCC3)cc1	–	–	–	–	–
SMILES	RXFP1 ag	RXFP1 antagonist	KCNH2 3.1 block	pAkt inh	hERG WT inh
COC(=O)CNS(=O)(=O)c1ccc(C)cc1	–	–	–	–	–
CCOc1ccc(CC(=O)N/N=C/c2cccnc2)cc1OCC	–	–	–	–	–
Cc1cc(NC(=O)CSc2nc3ccsc3c(=O)n2CCCC(=O)NCCc2ccccc2)no1	–	-79	–	–	–
CN(Cc1ccco1)S(=O)(=O)c1nnc(NC(=O)c2ccccc2Cl)s1	11µM!	–	–	–	–
CCOC(=O)c1c(C)n(C)c2ccc(O)c(CN3CCCCC3)c12	–	–	–	–	–
CC(C)c1ccc(/C=C2\SC(=S)N(CCC(=O)NCCCn3ccnc3)C2=O)cc1	–	–	-77	–	–
Clc1ccc(N2CCN(Cc3c[nH]c4ncccc34)CC2)cc1	–	·	-82.0	–	·
CCn1c(/C=C/c2ccc(O)cc2)nc2ccccc2c1=O	–	-71	–	–	–
